HEK cytotox: Cytotoxic Profiling in HEK 293 Cell Line of Diverse Libraries Using Quantitative High-Throughput Screening; HEK 293 viability, ATP luminescence (CellTiter-Glo), 48-72 h; Potency, µM (top dose mostly 115 µM), inactives show top-dose activity change, negative = cytotoxicity, usual class: inhibitors; actives 6.6% (n = 94,000); note: nearly all actives have a fitted effect of over 60% in size
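Cytotoxicity was scored by loss of ATP-coupled luminescence (CellTiter-Glo) in HEK 293 cells. Compound treatment ran 48 or 72 hr at 37 degree Celsius, 5% CO2, 95% humidity.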
hNpr1 antagonist: Natriuretic polypeptide receptor (hNpr1) antagonism - Primary qHTS. Atrial natriuretic peptide receptor 1 (Homo sapiens), P16066. HEK293 hNpr1 GloSensor cGMP, ANP-stimulated luminescence. Potency, µM (titrated, usually from 46.3 µM), for the others: at the highest dose activity change, negative = inhibition, most hits filed as inhibitors. actives 1.6% (n = 76,000); calls by dose curve; note: nearly all actives have a fitted effect of over 60% in size
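HEK293 cells stably expressing human Npr1 and cGMP GloSensor pGS-40F, loaded 2 h with 2% GloSensor reagent, given compound 30 min at room temperature. Luminescence read before and 20 min after 0.1 nM hNppA.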
Luciferase inh: Firefly luciferase inhibition profiling of diverse chemical library using quantitative high-throughput screening; purified P. pyralis luciferase, luminescence, biochemical; Potency, µM (series often up to 115 µM), hits mostly inhibitors; actives 2.5% (n = 76,000); AID 1347043, 2019; note: nearly all actives have a fitted effect of over 65% in size
Target sequence (P08659 whole entry, looked up): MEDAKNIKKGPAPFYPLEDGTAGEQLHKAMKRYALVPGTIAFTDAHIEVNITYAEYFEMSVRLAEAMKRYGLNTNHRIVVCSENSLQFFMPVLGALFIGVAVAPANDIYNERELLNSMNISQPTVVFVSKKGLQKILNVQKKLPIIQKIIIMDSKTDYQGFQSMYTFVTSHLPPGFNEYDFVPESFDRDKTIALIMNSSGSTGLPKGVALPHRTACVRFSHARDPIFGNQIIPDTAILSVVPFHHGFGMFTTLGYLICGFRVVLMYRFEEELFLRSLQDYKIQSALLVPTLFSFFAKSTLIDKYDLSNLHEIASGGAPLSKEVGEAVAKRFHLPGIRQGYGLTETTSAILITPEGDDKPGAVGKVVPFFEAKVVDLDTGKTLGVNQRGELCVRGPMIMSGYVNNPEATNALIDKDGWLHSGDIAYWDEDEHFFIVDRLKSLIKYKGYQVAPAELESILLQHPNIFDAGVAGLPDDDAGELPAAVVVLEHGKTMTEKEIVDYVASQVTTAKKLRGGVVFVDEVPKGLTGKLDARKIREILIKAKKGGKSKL
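Purified P. pyralis luciferase (10nM final) in 50mM Tris acetate pH 7.5, 10mM Mg acetate, 0.01% Tween-20, 0.05% BSA with 10uM D-luciferin and 10uM ATP. Compounds titrated qHTS. Luminescence imaged on CCD.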
3T3 cytotox: Cytotoxic Profiling in NIH 3T3 Cell Line of Diverse Libraries Using Quantitative High-Throughput Screening | NIH 3T3 viability, CellTiter-Glo ATP luminescence, 48-72 h | Potency, µM (top dose mostly 96.7 µM), for the others: at the highest dose activity change, negative = cytotoxicity, actives largely listed as inhibitors | actives 4.3% (n = 94,000) | AID 1345082, 2018; note: nearly all actives have a fitted effect of over 55% in size
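Viability of NIH 3T3 cells after 48 or 72 hr compound treatment at 37 °C was assessed by CellTiter-Glo, with luminescence imaged following a 10 min room-temperature step.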
* = called active by the depositor; ! = not active in a repeat; [ ] = remark or other dose. An excerpt weighted towards active compounds, which were near 11% of everything screened. Unless noted, calls come from the whole dose curve; as a rule, active = well fitted curve in the direction sought with a large enough effect; inconclusive = small, poorly fitted or top-dose-only effect, or another doubt; inactive = no such curve, though single readings can be large; an effect the other way counts as inactive or inconclusive. % is set by controls: 0 for no effect and ±100 for the full control effect; potency is the fitted concentration of half-maximal effect.

What do the screens show for `COCC(=O)NCCNC(=O)c1cccc(-c2ccc(SC)cc2)c1`?
HEK cytotox: inconclusive; 3T3 cytotox: -29%[138 µM]

What do the screens show for `Cc1csc(NC(=O)c2nc3c(o2)CCN(Cc2ccccc2)CC3)n1`?
HEK cytotox: 56µM*; hNpr1 antagonist: -30%[70.6 µM]; Luciferase inh: inconclusive; 3T3 cytotox: inconclusive

How did Cc1ncoc1C(=O)NCC(=O)N1CCCCCNC(=O)CC1c1ccccc1 (centres undefined) do in these assays?
HEK cytotox: -11%; hNpr1 antagonist: 1%; Luciferase inh: inactive; 3T3 cytotox: -11%

What do the screens show for `Cc1ccc(OCc2nc(C3CN(C(=O)Cc4ccsc4)C3)no2)cc1`?
HEK cytotox: 89µM*; hNpr1 antagonist: -18%; Luciferase inh: inactive; 3T3 cytotox: inconclusive

What do the screens show for `CNC(=O)CCn1ncc2cc(OC3CCc4cccc(-c5ccccc5F)c43)ccc21` (centres undefined)?
HEK cytotox: inconclusive; hNpr1 antagonist: inconclusive; Luciferase inh: inactive; 3T3 cytotox: 50µM*

How did COC1CN(c2cccc(F)c2)C12CCN(S(=O)(=O)c1cccc(F)c1)CC2 (centres undefined) do in these assays?
HEK cytotox: 28µM*; 3T3 cytotox: inconclusive

Results for Cc1noc(-c2cn(C3CCCN(C(=O)c4cccc5[nH]ccc45)C3)nn2)n1 (centres undefined) ?
HEK cytotox: inconclusive; hNpr1 antagonist: -15%; Luciferase inh: inconclusive; 3T3 cytotox: -32%

What do the screens show for `C=CCc1ccccc1OCCN(C)Cc1ncnn1CC`?
HEK cytotox: inconclusive; hNpr1 antagonist: 0%; Luciferase inh: inactive; 3T3 cytotox: -27%

What do the screens show for `COCCCn1c(C)cc(C(=O)N2CCC(CCOc3ccccc3)C2)c1C` (centres undefined)?
HEK cytotox: inconclusive; hNpr1 antagonist: -19%; Luciferase inh: inactive; 3T3 cytotox: inconclusive

Results for O=C(C1CCOC1)N1CC(Oc2cccc(-c3nc(-c4ccccc4)no3)c2)C1 (centres undefined) ?
HEK cytotox: inconclusive; hNpr1 antagonist: -19%; Luciferase inh: 45µM*; 3T3 cytotox: inconclusive

How did CC(C)NC(=O)N1CCCCC1CCn1cc(-c2ccccc2)nn1 (centres undefined) do in these assays?
HEK cytotox: -17%; 3T3 cytotox: -27%

How did COc1ccc(-n2c(=O)c(C(=O)NC3CC3)nc3cccnc32)cc1 do in these assays?
HEK cytotox: -10%[172 µM]; 3T3 cytotox: -16%[138 µM]

How did CCCN1CCCC12Cc1ccccc1CN(C(=O)CC)C2 (centres undefined) do in these assays?
HEK cytotox: -11%; 3T3 cytotox: 5%

Results for COc1ccccc1CN1CC(c2noc(-c3cc(C)cc(C)c3)n2)CC1=O (centres undefined) ?
HEK cytotox: 45µM*; hNpr1 antagonist: 4%; Luciferase inh: inactive; 3T3 cytotox: inconclusive

Results for Cc1cccc(C(=O)N2CC(Oc3ccc(-c4nc(-c5ccccc5)no4)cc3)C2)c1 ?
HEK cytotox: inconclusive; hNpr1 antagonist: -5%; Luciferase inh: inactive; 3T3 cytotox: -28%

What do the screens show for `CN(C)c1cc(=O)c2ccnc(-c3ccc(N4CCOCC4)cc3)c2o1`?
HEK cytotox: inactive; hNpr1 antagonist: -1%[70.6 µM]; Luciferase inh: 45µM*; 3T3 cytotox: inconclusive

How did COc1cc(OC)cc(C(=O)Nc2ccc(-c3nnc4n3CCCC4)cc2)c1 do in these assays?
HEK cytotox: 5%; hNpr1 antagonist: 4%; Luciferase inh: inactive; 3T3 cytotox: -1%

How did CCC(CC)C(=O)NC[C@@H]1C=C(C)[C@H](Cc2nc3ccc(F)cc3[nH]2)C[C@H]1C(C)C do in these assays?
HEK cytotox: inconclusive; hNpr1 antagonist: -28%[70.6 µM]; Luciferase inh: inactive; 3T3 cytotox: 100µM*

What do the screens show for `COCCCn1c(=O)c(C(=O)N2CCN(C(=O)c3cccc(Cl)c3)CC2)nc2cccnc21`?
HEK cytotox: 4%; 3T3 cytotox: -9%

Results for O=C(c1ccncc1)N1CCC2(CC1)N=C(c1ccc(Cl)cc1)NO2 ?
HEK cytotox: inconclusive; hNpr1 antagonist: -19%; Luciferase inh: inactive; 3T3 cytotox: -16%

Results for CCc1cccc(NC(=O)CC2CCCN(c3cnn(CC4CC4)c(=O)c3)C2)c1 (centres undefined) ?
HEK cytotox: inconclusive; hNpr1 antagonist: -11%; Luciferase inh: inactive; 3T3 cytotox: 40µM*

Results for Cc1noc2c(-c3cccnc3)cc(-c3cccc(C(F)(F)F)c3)nc12 ?
HEK cytotox: inconclusive; hNpr1 antagonist: -17%[70.6 µM]; Luciferase inh: inactive; 3T3 cytotox: inconclusive

How did Cc1noc(C)c1Cc1ccc(C(=O)N2CCC(OCCOc3ccccc3)CC2)o1 do in these assays?
HEK cytotox: 40µM*; 3T3 cytotox: inconclusive

What do the screens show for `COCc1ccc(C(=O)N2CCC(c3[nH]ncc3-c3ccccc3)CC2)o1`?
HEK cytotox: -3%; hNpr1 antagonist: -2%; Luciferase inh: inactive; 3T3 cytotox: -22%

How did O=C(c1ccccc1)N1CCC2(C1)C(=O)N(CCc1ccccc1)c1ccccc12 (centres undefined) do in these assays?
HEK cytotox: 35µM*!; hNpr1 antagonist: -11%; Luciferase inh: inactive; 3T3 cytotox: inconclusive

Results for CC(C)N1CCN(C(=O)c2cc3c(=O)[nH]c(-c4ccccc4)cn3n2)CC1 ?
HEK cytotox: -25%; hNpr1 antagonist: 7%; Luciferase inh: inactive; 3T3 cytotox: -20%

Results for FC(F)(F)c1cccc(Nc2cnc3ccc(N4CCOCC4)nn23)c1 ?
HEK cytotox: 89µM*; hNpr1 antagonist: inconclusive; Luciferase inh: inactive; 3T3 cytotox: inconclusive

How did CN(C)c1cccc(-c2nc(N3CCOCC3)cc3c2CN(Cc2cnn(C)c2)C3=O)c1 do in these assays?
HEK cytotox: inconclusive; hNpr1 antagonist: 3%[70.6 µM]; Luciferase inh: inactive; 3T3 cytotox: 45µM*

Results for Cc1ccc(CN2CCc3oc(C)c(C(=O)N(C)CC(=O)N4CCCC4)c3C2)cc1 ?
HEK cytotox: inconclusive; hNpr1 antagonist: -1%; Luciferase inh: inactive; 3T3 cytotox: -17%

What do the screens show for `Cc1ccc(-c2noc([C@@H]3C[C@@H](O)CN3Cc3nc4ccccc4n3C)n2)cc1F`?
HEK cytotox: -7%[172 µM]; hNpr1 antagonist: -3%[70.6 µM]; Luciferase inh: inactive; 3T3 cytotox: -28%[174 µM]

What do the screens show for `CNC(=O)c1cc(C)nc2onc(C3CCN(C(=O)Cc4cccc(Cl)c4)C3)c12` (centres undefined)?
HEK cytotox: -15%; 3T3 cytotox: -27%

What do the screens show for `O=C(c1cccc(OC(F)(F)F)c1)N1CCN(c2cc(-c3cccs3)[nH]n2)CC1`?
HEK cytotox: inconclusive; hNpr1 antagonist: -25%; Luciferase inh: inactive; 3T3 cytotox: inconclusive
